A selection: hits, their analogues and other compounds. The true share with any hit is near 3.5%.
TEAD-YAP inh = TEAD-YAP interaction inhibition. HEK-TIYL cells, TEAD-Gal4/YAP UAS-luciferase luminescence. inhibition, % at 9.12 µM. actives 1.4% (n = 640,000). AID 1259422; in the data active = inhibition above about 32%;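 note: 0% = median of test compound wells and 100% = reference inhibitor wells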
FBW7 activator = activators of human E3 ligase FBW7 | AlphaScreen FBW7–phospho-cyclin E peptide binding, activator screen | normalized activity (activation), % at 26.1 µM | actives 0.13% (n = 650,000); in the data active = normalized activity above about 1.9%;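 note: purified mutant Fbw7 with reduced substrate affinity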
Target sequence (Q969H0 whole entry, looked up): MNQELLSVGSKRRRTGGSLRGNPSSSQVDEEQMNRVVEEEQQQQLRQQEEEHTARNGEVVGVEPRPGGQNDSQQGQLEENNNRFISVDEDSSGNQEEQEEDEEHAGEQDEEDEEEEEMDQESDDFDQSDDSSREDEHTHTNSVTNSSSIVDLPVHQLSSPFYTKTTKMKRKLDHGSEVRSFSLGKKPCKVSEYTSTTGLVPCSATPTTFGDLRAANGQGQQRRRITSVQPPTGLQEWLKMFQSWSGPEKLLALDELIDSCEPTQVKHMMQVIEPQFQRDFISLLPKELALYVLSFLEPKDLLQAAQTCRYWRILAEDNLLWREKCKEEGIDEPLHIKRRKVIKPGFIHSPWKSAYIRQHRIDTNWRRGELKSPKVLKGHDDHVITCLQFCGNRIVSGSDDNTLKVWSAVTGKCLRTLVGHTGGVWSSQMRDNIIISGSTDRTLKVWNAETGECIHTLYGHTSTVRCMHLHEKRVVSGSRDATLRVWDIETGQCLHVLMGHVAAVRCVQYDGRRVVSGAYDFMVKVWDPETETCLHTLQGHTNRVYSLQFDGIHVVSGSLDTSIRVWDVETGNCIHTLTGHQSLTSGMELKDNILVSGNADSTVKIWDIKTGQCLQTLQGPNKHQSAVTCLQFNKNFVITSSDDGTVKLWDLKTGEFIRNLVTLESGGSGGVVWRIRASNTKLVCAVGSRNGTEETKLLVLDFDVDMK
GPR151 activ = activators of human GPR151. Q8TDV0. actives 1% (n = 650,000). PathHunter beta-arrestin GPR151 cells, luminescence. AID 1508602. activation, % at 11.2 µM; in the data active = activation above about 4.9%;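 note: 0% = median of compound wells and 100% = cells with positive control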
MITF primary = inhibitors of human MITF. actives 0.91% (n = 650,000). inhibition, % at 2.6 µM. AlphaScreen MITF homodimerization, bead proximity signal. O75030; in the data active = inhibition above about 50%;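 note: 0% = vehicle wells with protein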
MITF inh conf = confirmation of human MITF inhibitors. shares compounds with MITF primary. AlphaScreen MITF homodimerization, biotin/His-MITF beads. inhibition, % at 2.6 µM. actives 16% (n = 4,700). AID 1259372;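 active = inhibition above a cutoff derived from the DMSO control wells, cut at about 28% in these data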;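 note: 0% = MITF dimer wells with DMSO only; inhibitors lower the bead chemiluminescence by keeping MITF from dimerizing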
AlphaScreen DR = counter-screen: compounds optically interfering with AlphaScreen; IC50, µM; AlphaScreen optical interference counterscreen, cell-free; shares compounds with MITF primary; actives 6% (n = 480); call rule not given here
AS interf ctr = counter-screen: compounds optically interfering with AlphaScreen. shares compounds with MITF primary. LysRS AlphaScreen counterscreen, signal interference, triplicate. inhibition, % at 2.6 µM. actives 7.6% (n = 4,700). AID 1259376;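 active = inhibition above a cutoff derived from the DMSO control wells, cut at about 30% in these data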
* marks the source's active call; other numbers are inactive results; · = not tested or not shown; ! = not confirmed by another sample.

SMILES | TEAD-YAP inh | FBW7 activator | GPR151 activ | MITF primary | MITF inh conf | AS interf ctr | others
Cc1cccc(CC(=O)Nc2cnn(-c3cccc(C(=O)Nc4cccc(C(C)(C)C)c4)c3)c2)c1 | 7 | 0 | 2 | 6 | · | ·
COc1cccc(C(=O)N2CCN(Cc3ccc(OC)c(Br)c3)CC2)c1 | -7 | 0 | 0 | 52* | 11 | 14
CC(NC(=O)CCSCc1ccccc1F)c1ccccc1 (stereo unspecified) | -27 | 0 | -2 | 59* | 2 | -3
O=C(N/N=C/c1cccc2cccnc12)c1cccc([N+](=O)[O-])c1 | 5 | 0 | -3 | 53* | 56* | 100*
CC(C)n1c(=S)[nH]c2c(sc3ccc([N+](=O)[O-])cc32)c1=O | 8 | 0 | 1 | -5 | · | ·
N#CCCNc1cc(-c2cccc(C(F)(F)F)c2)nc(-c2cccnc2)n1 | 4 | 0 | 0 | 104* | 1 | 11
C=CCN(CC=C)CC(O)Cn1c2ccc(Cl)cc2c2cc(Cl)ccc21 (stereo unspecified) | -2 | 0 | 2 | -3 | · | ·
Cc1ccc(CN2CCN(C(=O)c3cccnc3)CC2)cc1 | 9 | 0 | -1 | 54* | -3 | -6
O=C(c1ccncc1)N1CCN(Cc2ccc3ccccc3c2)CC1 | 5 | 0 | 1 | 79* | -17 | -5
Oc1c(C(Nc2nccs2)c2cccs2)ccc2cccnc12 (stereo unspecified) | 26 | -1 | -2 | 33 | · | ·
Cc1[nH]c2ccccc2c1C(=O)CN(C)C | -10 | 0 | -1 | -9 | · | ·
O=C1/C(=C/c2ccc3c(c2)OCO3)COc2ccccc21 | -13 | 0 | 2 | 14 | · | ·
COc1ccc(-c2c(NC(=O)CN3CCCC(C)C3)oc3ccccc3c2=O)cc1OC (stereo unspecified) | 5 | 0 | 0 | 91* | -10 | -4
NC(=O)CSc1ccc(C(N)=O)cc1[N+](=O)[O-] | -6 | 0 | 0 | 64* | 39* | -4 | AlphaScreen DR=>7.1
COc1cc(CN2CCN(Cc3ccccc3)CC2)cc2c1OCO2 | -1 | 0 | 0 | 78* | 7 | -2
COc1ccc(OC)c(CN2CCN(Cc3ccccc3F)CC2)c1 | -6 | 0 | 2 | 77* | -4 | -2
C=CCNC(=O)NC(=O)COC(=O)c1ccccc1C(F)(F)F | 12 | 0 | -1 | 11 | · | ·
CC(=O)C(Cc1ccccc1)NC(=O)CN1C(=O)c2ccccc2C1=O (stereo unspecified) | 6 | 0 | 0 | 2 | · | ·
Oc1ccc(CNc2cccc(Cl)c2)c2cccnc12 | 15 | -1 | -1 | 52* | 107* | 100*
CCOc1ccccc1CN(CCc1ccc2c(c1)OCO2)Cc1cc(OC)c(OC)cc1OC | 1 | 0 | -1 | 14 | · | ·
COCCCNC(=O)/C(C#N)=C/c1ccc(-c2ccc(Cl)c(C(=O)O)c2)o1 | 1 | 0 | 0 | 58* | 46* | 19 | AlphaScreen DR=>6.5
COc1ccc(F)c(CN2CCC(C3(CCc4ccccc4)NC(=O)NC3=O)CC2)c1 (stereo unspecified) | 4 | 0 | 1 | 81* | 2 | -2
Cn1cccc1CN1CCN(Cc2ccco2)CC1 | -10 | 0 | 1 | 69* | 2 | 10
O=c1c2cc(NC(=S)N3CCC4(CC3)OCCO4)ccc2nc2n1CCCCC2 | -3 | 0 | 0 | 15 | · | ·
CN1CCN(CC(=O)c2ccccc2F)CC1 | 4 | 0 | 0 | 78* | 10 | 15
SMILES | TEAD-YAP inh | FBW7 activator | GPR151 activ | MITF primary | MITF inh conf | AS interf ctr | others
O=C(O)C1CCN(c2ncc(-c3ccc(Cl)cc3)cn2)CC1 | -17 | 0 | 1 | 61* | 10 | 9
Cc1ccc2c(c1)c(=O)c1ccccc1n2CC(=O)N(C)C1CCCCC1 | -6 | 0 | 0 | 4 | · | ·
CC(C)NC(=O)NC(=O)CSc1nc(-c2ccccc2)cn1N | -6 | 0 | 1 | 28 | · | ·
Cc1ccc2c(CNCC(C)(C)CN(C)C)cc(=O)oc2c1 | 1 | 0 | 0 | 0 | · | ·
COc1ccc(OC)c(CN2CCN(C3CCCC3)CC2)c1 | 5 | 0 | -1 | 70* | 4 | 7
Cc1cnc(NC(=O)CN2CCC(O)(c3ccccn3)CC2)s1 | 3 | 0 | 0 | -1 | · | ·
CCOC(=O)N1CCC(NS(=O)(=O)c2ccc3c(c2)NC(=O)C(C)C(=O)N3)CC1 (stereo unspecified) | -6 | 0 | -2 | 22 | · | ·
COc1ccc(C(=O)N2CCN(Cc3cccc4ccccc34)CC2)cc1 | 7 | 0 | 3 | 59* | 6 | -4
O=C(NCCCO)c1ccc(OC2CCN(CCc3ccccc3)CC2)cc1 | 5 | 0 | 0 | -2 | · | ·
COc1cccc(/C=N\N=c2\sc3ccccc3n2C)c1OC | -47 | 0 | 0 | 19 | · | ·
COc1cc(CN2CCN(Cc3cccc(C)c3)CC2)cc2c1OCO2 | 1 | 0 | 1 | 58* | 1 | -1
CCC(=O)Nc1ccc(C(=O)Nc2ccc(O)cc2C(=O)O)cc1 | 13 | 0 | 1 | 16 | · | ·
O=C(NC1c2ccccc2-c2ccccc21)c1ccccc1 | -2 | 0 | 0 | -18 | · | ·
COc1cc(Nc2nc(NCc3ccc4c(c3)OCO4)nc3c2ncn3Cc2ccc(C(F)(F)F)cc2)cc(OC)c1OC | -4 | 0 | -1 | -3 | · | ·
CCC(C)NC(=O)c1ccccc1NC(=O)CN(c1cccc([N+](=O)[O-])c1)S(C)(=O)=O (stereo unspecified) | 11 | 0 | 3 | -2 | · | ·
O=C(CCl)Nc1ccccc1N1CCCCCC1 | 14 | 0 | -1 | -3 | · | ·
O=C(Cn1cc(NC(=O)c2ccsc2)cn1)NCc1ccc2c(c1)OCO2 | 0 | 0 | 0 | 15 | · | ·
c1ccc2c(Nc3nc(NCc4nc5ccccc5[nH]4)c4ncn(-c5ccsc5)c4n3)nccc2c1 | 27 | 1 | 2 | 62* | -7 | 11
O=S(=O)(CCN1CCCCC1)Oc1ccccc1 | -7 | 0 | -1 | 58* | 7 | 19
CC(C)=CCN1CCc2nnc(CNC(=O)c3ccccn3)n2CC1 | 0 | 0 | 0 | 3 | · | ·
Cc1ccc(C(=O)N/C(=C\c2ccco2)C(=O)NCCN2CCCCC2)cc1C | -5 | 1 | -1 | 58* | 0 | -8
COC(=O)c1ccc(OCCOCCN2CC(C)OC(C)C2)cc1 (stereo unspecified) | 10 | 0 | 0 | 52* | -7 | -8
CCc1nc(C)ccc1OCc1nc2ccncc2[nH]1 | 6 | 0 | 0 | 58* | 20 | 25
CCCSc1nc(N2CCCCC2)c2c(c1C#N)CCCC2 | -4 | 0 | 0 | 66* | -7 | -5
CCc1ccc(CN2CCN(Cc3ccccc3[N+](=O)[O-])CC2)cc1 | 1 | 0 | 1 | 74* | 9 | 0
CC(=O)c1ccc(S(=O)(=O)N(C2=NCCCS2)c2ccc(F)cc2)cc1 | -8 | 0 | 0 | -14 | · | ·
CC1CCc2cc(F)ccc2N1C(=O)c1ccc(N2CC3CC(C2)c2cccc(=O)n2C3)c(NC(=O)c2cc3ccccc3oc2=O)c1 (stereo unspecified) | 1 | 0 | -1 | 1 | · | ·
COC(=O)c1ccc(CN2CCN(Cc3nc4ccccc4n3Cc3ccccc3)CC2)o1 | -12 | -1 | 0 | 67* | 11 | 27

Screens from PubChem.
